miR-21 reporter = qHTS Assay for Modulators of miRNAs and/orActivators of miR-21; HeLa miR-21 FLuc reporter, luciferase, 48 h; AID 2288, 2010; 340,000 tested, under 10 active; Potency, µM (top dose mostly 38.3 µM), for the others: at the highest dose activity change, positive = activation, usual class: activators;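 note: % of control where 0% means no effect; miR-21 action dims this reporter so a rising signal means less miR-21 action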
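Using DMEM plus 10% FBS, HeLa miR-21-FLuc cells are incubated with test compounds (final up to about 40uM) for 48 hours; firefly luciferase signal is then imaged following reagent-mediated lysis.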
GALK inh = qHTS Assay for Inhibitors of Human Galactokinase (GALK); P51570; 270,000 tested, 0.007% active; Purified GALK, Kinase-Glo residual ATP luminescence; Potency, µM (series often up to 57.5 µM), for inactives: at the highest dose activity change, negative = inhibition, hits mostly inhibitors; AID 1868, 2009; note: potency is the fitted concentration of half-maximal effect; % is set by controls: 0 for no effect and ±100 for the full control effect
Target sequence (P51570 whole entry, looked up): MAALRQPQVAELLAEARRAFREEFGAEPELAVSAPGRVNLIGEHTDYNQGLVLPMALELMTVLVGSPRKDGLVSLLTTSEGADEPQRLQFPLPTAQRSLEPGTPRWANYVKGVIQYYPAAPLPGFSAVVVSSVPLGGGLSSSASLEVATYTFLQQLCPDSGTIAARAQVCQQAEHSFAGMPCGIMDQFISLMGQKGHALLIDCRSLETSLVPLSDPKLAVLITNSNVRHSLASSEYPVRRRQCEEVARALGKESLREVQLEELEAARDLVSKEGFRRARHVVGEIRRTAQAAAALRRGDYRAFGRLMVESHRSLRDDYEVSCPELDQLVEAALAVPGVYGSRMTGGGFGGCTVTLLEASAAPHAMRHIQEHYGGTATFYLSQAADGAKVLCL
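The enzyme phosphorylates galactose (100 uM) using ATP (35 uM); inhibition is detected as higher residual ATP, quantified by bioluminescence after 1 h reaction at room temperature, pH 8.0.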
RXFP1 antagonist = qHTS Assay for Antagonists of the Relaxin Receptor RXFP1; Relaxin receptor 1 (Homo sapiens), Q9HBX9; HEK293-RXFP1, relaxin-stimulated cAMP HTRF, 30 min; active compounds read low; activity change, negative = inhibition, % at 57.5 µM; 350,000 tested, 0.59% active; AID 1259400, 2018;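 active = activity change of -60% or lower, but not beyond a set lower limit; inconclusive = change between -60% and -40%, or beyond the set limit; inactive = change above -40%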; note: % is set by controls: 0 for no effect and ±100 for the full control effect
PKM2 act = qHTS Assay for Activators of Human Muscle isoform 2 Pyruvate Kinase; purified PKM2, Kinase-Glo ATP luminescence, activation; response scale: 0% is enzyme alone, no compound; Potency, µM (top dose mostly 57.5 µM), for inactives: at the highest dose activation, most hits filed as activators; 260,000 tested, 0.34% active; Pyruvate kinase PKM (Homo sapiens), P14618; note: potency is the fitted concentration of half-maximal effect; % is set by controls: 0 for no effect and ±100 for the full control effect; nearly all actives have a fitted effect of over 55% in size
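Purified hPK-M2 (>95%) run at intermediate activity with 0.1 mM ADP and 0.5 mM PEP in 50 mM imidazole pH 7.2, KCl, MgCl2; 1 h room temperature. ATP formed read by Kinase-Glo luminescence; normalized to uninhibited and no-enzyme controls.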
RXFP1 agonist = qHTS Assay for Agonists of the Relaxin Receptor RXFP1; Relaxin receptor 1 (Homo sapiens), Q9HBX9; HEK293T-RXFP1 cAMP TR-FRET, 30 min; response scale: percent of porcine relaxin response, buffer zero; 370,000 tested, 0.3% active; Potency, µM (top dose mostly 57.5 µM), for inactives: at the top dose activation, hits mostly activators; note: potency is the fitted concentration of half-maximal effect; % is set by controls: 0 for no effect and ±100 for the full control effect; nearly all actives have a fitted effect of over 60% in size
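HEK293T cells stably expressing RXFP1 were pretreated with the PDE4 inhibitor Ro 20174, exposed to compounds for 30 min at 37C, lysed, and cAMP was read by TR-FRET. Data normalized to buffer (basal) and 29 nM porcine relaxin (100%).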
KinaseGlo FLuc = Counterscreen for Luciferase (Kinase-Glo TM) Inhibition. Potency, µM (doses to about 38.3 µM), for inactives: at the top dose activity change, negative = inhibition, most hits filed as inhibitors. AID 1379, 2008. Kinase-Glo luciferase, ATP luminescence, 8 min. Luciferin 4-monooxygenase (Photuris pensylvanica), Q27757. 200,000 tested, 0.28% active; note: potency is the fitted concentration of half-maximal effect; % is set by controls: 0 for no effect and ±100 for the full control effect; nearly all actives have a fitted effect of over 60% in size
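Recombinant Kinase-Glo luciferase, 10 uM ATP (linear range), luciferin; imidazole pH 7.2 / KCl / MgCl2 / Tween / BSA buffer; 8 min RT; luminescence.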
HeLa viability = Secondary assay for Activators of Human Pyruvate Kinase M2 isoform - Cell Titer Glo cytotoxicity assay. activity change, negative = cytotoxicity, % at 57.5 µM. AID 1898, 2009. shares compounds with PKM2 act. 230 tested, under 10 active. HeLa viability, CellTiter-Glo ATP luminescence, 24 h; note: % of control where 0% means no effect
Active calls of the source: *; ? = inconclusive; / = no result given; [ ] = remark or other dose. Hits are enriched below; roughly 0.92% of the tested compounds scored in any of these assays. Unless noted, calls come from the whole dose curve; as a rule, active = well fitted curve in the direction sought with a large enough effect; inconclusive = small, poorly fitted or top-dose-only effect, or another doubt; inactive = no such curve, though single readings can be large; an effect the other way counts as inactive or inconclusive.

SMILES | miR-21 reporter | GALK inh | RXFP1 antagonist | PKM2 act | RXFP1 agonist | KinaseGlo FLuc | HeLa viability
Cc1cc2c(s1)c1cnn(Cc3c(F)cccc3F)c(=O)c1n2C | / | / | / | / | / | / | 8
CNC(=O)NC(=O)CSc1ncc(C(F)(F)F)cc1Cl | -6% | 0% | 7 | 0.4µM* | 0% | 0% | 0
CC(=O)Nc1sc(N/N=C/c2ccc(N(C)C)cc2)nc1-c1ccc(C)cc1 | -42% | 9% | 5 | 26% | 0% | / | /
COc1cc(Cl)c(S(=O)(=O)N2CCCC2)cc1Cl | 4% | 8% | 24 | 10% | -1% | 0% | /
COc1cc(/C=N/NC(=O)c2ccccc2O)ccc1OCC(=O)Nc1ccccc1 | -32% | -5% | / | 0% | 3% | / | /
CC(CCc1ccccc1)NC(=O)Cn1ncc2c3ccccc3n(Cc3ccccc3F)c2c1=O (stereo not drawn) | -1% | / | -2 | / | 3% | / | /
O=C(O)c1ccc(Cl)c(S(=O)(=O)Nc2ccccc2F)c1 | / | / | / | / | / | 1% | /
CCCCCn1ncc2c3sc(C)cc3n(C)c2c1=O | / | / | / | / | / | / | -14
Cc1ccccc1-n1nnnc1SCc1cc(=O)n2ccsc2n1 | 4% | -1% | 0 | 0.79µM* | 14% | 4% | -20
COc1ccc(N=C2NC(=O)/C(=C/c3ccco3)S2)cc1 | -17% | -3% | -10 | 15% | -1% | / | /
Cc1cc2c(s1)c1cnn(Cc3c(F)c(F)cc(F)c3F)c(=O)c1n2C | / | / | / | / | / | / | 3
COc1ccccc1N1CCN(C(=O)CSc2nc(-c3ccccc3)cc(=O)[nH]2)CC1 | -1% | 0% | 5 | -2% | 0% | -2% | /
Cc1cc2c(s1)c1cnn(Cc3ccc(F)c(F)c3F)c(=O)c1n2C | / | / | / | / | / | / | -18
CC(=Cc1ccccc1)C(=O)c1ccccc1 | / | / | 1 | / | / | / | /
CCCCCCCCCCCCCCCCCCNC(=O)OCC(COP(=O)([O-])OCC[n+]1ccsc1)OC (stereo not drawn) | / | / | / | / | / | -4% | /
Cc1cc2c(s1)c1cnn(Cc3ccccc3F)c(=O)c1n2C(C)C | / | / | / | / | / | / | -11
CC(C)c1ccc(NC(=O)CSC2=Nc3ccccc3C3=NC(CC(=O)NC4CCCCC4)C(=O)N23)cc1 (stereo not drawn) | -3% | / | -40 | / | 0% | / | /
N#Cc1cccc(CS(=O)(=O)c2nc3ccccc3s2)c1 | / | / | / | / | / | 0% | /
CC(C)(C)CC(C)(C)c1cc(O)c(O)c(CN2CCCCC2)c1 | / | / | / | / | / | -5%[7.66 µM] | /
Cc1cc2c(s1)c1cnn(Cc3cc(C(F)(F)F)cc(Cl)c3F)c(=O)c1n2C | / | / | / | / | / | / | 14
COc1ccc(/C=C2\CC/C(=C\c3ccc(OC)c(OC)c3)C2=O)cc1OC | -8% | -3% | -14 | -17% | 0% | -1% | /
Cc1cc2c(s1)c1c(n2C)C(=O)N(Cc2ccccc2F)C1 | / | / | / | / | 1% | / | 13[23.3 µM]
O=S(=O)(NCCCNS(=O)(=O)c1c(F)cccc1F)c1ccc2c(c1)OCCO2 | / | / | / | / | 2% | / | -2
NC(=O)N[C@@H](CCC(=O)O)C(=O)O | / | / | 8 | / | / | / | /
O=C(NCc1nnc2c(C(F)(F)F)cc(Cl)cn12)C1CCCC1 | -1% | 1% | -2 | 1% | 27% | / | /
SMILES | miR-21 reporter | GALK inh | RXFP1 antagonist | PKM2 act | RXFP1 agonist | KinaseGlo FLuc | HeLa viability
CCOC(=O)C1(Cc2cccc(OC)c2)CCN(C/C=C/c2ccccc2)CC1 | 12% | -1% | -12 | -4% | -2% | -4% | /
O=C(NCc1nnc2c(C(F)(F)F)cc(Cl)cn12)c1cccs1 | 1% | 10% | 18 | 2.8µM* | 29% | / | 0
CC(=O)N1CCN(c2ccc(O)cc2)CC1 | / | / | 4 | / | / | / | /
C/C=C/C1=Cc2ccccc2C(CC(=O)OC)N1C(=O)OC (stereo not drawn) | / | / | / | -10%[11.5 µM] | / | -5%[7.66 µM] | /
CC(C)c1ccc(S(=O)(=O)c2cc3cc(Br)ccc3oc2=O)cc1 | -4% | 0% | -15 | 0.56µM* | 0% | 3% | -12
O=c1[nH]c(CN2CCN(c3ccc(O)cc3)CC2)nc2scc(-c3ccc(Cl)cc3)c12 | 28% | -3% | -7 | 2.8µM* | 2% | 6% | -7
O=S(=O)(NC1CCN(S(=O)(=O)c2c(F)cccc2F)C1)c1ccc2c(c1)OCCO2 (stereo not drawn) | / | / | / | / | 2% | / | ?
Cc1cc2c(s1)c1cnn(Cc3ccc(C(F)(F)F)cc3)c(=O)c1n2C | / | / | / | / | / | / | 7
COc1ccc(Cn2ncc3c4sc(C)cc4n(C)c3c2=O)cc1 | / | / | / | / | / | / | 3
Cc1cc2c(s1)c1cnn(Cc3ccc(C(C)C)cc3)c(=O)c1n2C | / | / | / | / | / | / | -7
COc1ccc(Cn2nc(C(=O)O)c3ccccc3c2=O)cc1F | -1% | 0% | -11 | / | 4% | / | /
CS(=O)(=O)Nc1ccc(C2=NN(C(=O)c3ccco3)C(c3ccccc3F)C2)cc1 (stereo not drawn) | 20% | -2% | -14 | 3.2µM* | 0% | 5% | 0
Cc1cccc2sc(N(CCCN(C)C)C(=O)c3ccc4ncsc4c3)nc12 | -35% | 0% | -14 | -3%[0.46 µM] | 3% | / | /
O=S(=O)(c1ccc2c(c1)OCCO2)C1CCN(S(=O)(=O)c2c(F)cccc2F)CC1 | / | / | / | / | / | / | ?
O=C(N[C@H]1CCCc2ccccc21)O[C@@H]1C(=O)c2cc(Br)ccc2O[C@H]1c1ccc2c(c1)OCO2 | / | / | / | / | / | 1% | /
Cc1cc(SCC(=O)N/N=C/c2ccc(O)cc2O)nc2ccccc12 | 9% | -6% | -26 | 4% | 0% | / | /
COc1ccc(Cn2ncc3c4sc(C)cc4n(C)c3c2=O)cc1F | / | / | / | / | / | / | 11
O=C(O)c1c(O)c(-c2ccccc2)nc2ccccc12 | / | / | -17 | / | / | / | /
O=C(C1CCC1)N1CCc2cc(S(=O)(=O)Nc3ccc4c(c3)OCO4)ccc21 | -2% | 1% | -14 | 2.8µM* | 2% | -1% | -27
O=C(Nc1ccc(Cl)c(Cl)c1)c1ccc(Cl)c(Cl)c1 | -59% | -3% | 3 | ? | 17% | / | /
Cc1cc2c(s1)c1cnn(Cc3cccc(Cn4ncc5c6sc(C)cc6n(C)c5c4=O)c3F)c(=O)c1n2C | / | / | / | / | / | / | 6
O=S(=O)(NC1CCN(S(=O)(=O)c2c(F)cccc2F)CC1)c1ccc2c(c1)OCCO2 | / | / | / | / | / | / | -29
Cc1ccc(N2CCN(C(=O)C3CCCN(c4ncnc5c4nc4n5CCCCC4)C3)CC2)c(C)c1 (stereo not drawn) | -5% | -10% | 7 | / | 0% | / | /
COc1ccc(NC(=O)COC(=O)C(NC(=O)c2ccc(C)cc2)C(C)C)cn1 (stereo not drawn) | / | / | 5 | / | / | / | /

Assay outcomes: PubChem BioAssay, National Center for Advancing Translational Sciences (NCATS)
